“And” between values parts separate entries of the source, which are not always exact repeats. Equal entries are not always repeated. Unmarked numbers belong to inactive results. Inconclusive results are not listed. Entries that show only a call come without a potency. The source made the active and inactive calls. Unless noted, calls come from the whole dose curve; as a rule, active = well fitted curve in the direction sought with a large enough effect; inconclusive = small, poorly fitted or top-dose-only effect, or another doubt; inactive = no such curve, though single readings can be large; an effect the other way counts as inactive or inconclusive.
Columns and labels:
[1] = target: Cytochrome P450 3A4 (Homo sapiens) (UniProt P08684); test: qHTS Assay for Inhibitors and Substrates of Cytochrome P450 3A4 (AID 884); note: nearly all actives have a fitted effect of over 50% in size; note: potency is the fitted concentration of half-maximal effect
How it was run: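 Luminescent readout of luciferin produced by CYP3A4 (20 nM) dealkylation of Luciferin-PPXE, 25 uM (its KM). NADPH-driven reaction ran 60 min at RT after 10 min compound preincubation; data scaled to 57 uM ketoconazole as 100% inhibition.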

[2] = Confirmation and Secondary Assay for Modulators of Hemoglobin Beta Chain Splicing at IVS2 654 locus (AID 910)
How it was run: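 HeLa cells stably carrying EGFP interrupted by mutant beta-globin IVS2-654 intron (CMV-driven) were treated with compound for 2 days at 37C; corrected splicing was scored as total peak GFP intensity per well (488 nm excitation, 500-520 nm emission).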

[3] = Confirmation and Secondary Assay for Modulators of Hemoglobin Beta Chain Splicing at IVS2 705 locus (AID 930);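 note: HeLa cells stably expressing the EGFP-705 splicing reporter; GFP fluorescence per well restored by corrected splicing of the IVS2-705 intron in EGFP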
How it was run: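 Read-out: total peak GFP fluorescence per well (488 nm excitation, 500-520 nm emission) by laser-scanning cytometry. Cells: HeLa EGFP-705 splicing reporter, 2 days compound exposure in Optimem/2% FCS.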

[4] = target: Glutathione peroxidase 1 (Homo sapiens) (UniProt P07203); test: Primary qHTS Assay for Inhibitors of Recombinant Selenoprotein Glutathione Peroxidase 1 (GPX1) (AID 1845191); note: nearly all actives have a fitted effect of over 65% in size
How it was run: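 GPX1 10 nM, GR 100 nM, GSH 1 mM, NADPH 0.5 mM, CHP 0.5 mM (final). 30-min cpd preincubation, RT. Ex340/Em450 read t=0, t=15 min.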

[5] = target: Cytochrome P450 2D6 (Homo sapiens) (UniProt P10635); test: qHTS Assay for Inhibitors and Substrates of Cytochrome P450 2D6 (AID 891); note: nearly all actives have a fitted effect of over 60% in size; note: potency is the fitted concentration of half-maximal effect;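 for activity change, negative = inhibition: luciferin methyl ether substrate demethylated by CYP2D6 with NADPH regeneration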
How it was run: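 Luminescent read-out of luciferin formed by 5 nM human CYP2D6 demethylating 30 uM Luciferin-ME EGE (Km level) over 60 min at room temperature after NADPH regeneration addition. Data normalized to full inhibition by 1.43 uM quinidine.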

[6] = NCATS anti-infectives library activity on HEK293 viability as a counter-qHTS vs the C. elegans viability qHTS (AID 1745854);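 note: HEK293 cells exposed to compounds for 24 hr before the viability read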
How it was run: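 Counter-screen for cytotoxicity: HEK293, 24 hr, 37C, compounds up to 41.7 uM final (a dilution series, 1:5). Readout CellTiter-Glo luminescence, 10 min RT. Digitonin control, 83.3 uM final.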

[7] = target: Rap guanine nucleotide exchange factor 3 (Homo sapiens) (UniProt O95398); test: Confirmatory qHTS for agonist of cAMP-regulated guanine nucleotide exchange factor 3 (EPAC1) (AID 1645881);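 note: EPAC1 catalysed release of BODIPY-GDP from Rap1B seen as fluorescence loss; nearly all actives have a fitted effect of over 75% in size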
[8] = target: Rap guanine nucleotide exchange factor 4 (Homo sapiens) (UniProt Q8WZA2); test: Confirmatory qHTS for agonist of cAMP-regulated guanine nucleotide exchange factor 4 (EPAC2) (AID 1645884);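 note: nucleotide exchange releases bodipy-GDP from Rap1 and this lowers its fluorescence; nearly all actives have a fitted effect of over 65% in size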
[9] = target: Rap guanine nucleotide exchange factor 4 (Homo sapiens) (UniProt Q8WZA2); test: Confirmatory qHTS for antagonist of cAMP-regulated guanine nucleotide exchange factor 4 (EPAC2) (AID 1645885); note: nearly all actives have a fitted effect of over 25% in size; note: potency is the fitted concentration of half-maximal effect
[10] = AP1 Signaling Pathway (AID 357; active = well fitted curve in either direction with a large enough effect, not every such curve was filed as active); conditions: ME-180 (cervical carcinoma) AP-1-bla reporter, EGF-induced, beta-lactamase ratio, 5 h
How it was run: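 Titration-series screen for positive or negative modulators of EC50 EGF-induced signaling in ME-180 cells carrying an AP-1-driven beta-lactamase reporter. After 5 hours at 37 degrees Celsius, CCF4 460nm/530nm emission ratio gave %Activity; AC50 values derived.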

[11] = target: Rap guanine nucleotide exchange factor 3 (Homo sapiens) (UniProt O95398); test: Confirmatory qHTS for antagonist of cAMP-regulated guanine nucleotide exchange factor 3 (EPAC1) (AID 1645880); note: nearly all actives have a fitted effect of over 55% in size
How it was run: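 Released BODIPY-GDP fluoresces less than Rap1-bound BODIPY-GDP; the signal is followed at 480/540 nm at 5-min intervals over 30 min, after 5 min at room temperature. Reactions contain 100 nM EPAC1, 250 nM RAP1B-BODIPY-GDP and 50 uM GDP; results are normalized to ATA and DMSO.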

[12] = qHTS Assay for Identification of Small Molecule Agonists for Thrombopoietin (TPO) Signaling Pathway (AID 917)
How it was run: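 Stimulation at the TPO EC50 (26 pM final) was used to detect activators. Ba/F3 mouse cells bearing human TPO receptor and a luciferase reporter under the Glycoprotein IIb promoter were exposed to compounds for 24 hrs at 37 C.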

[13] = target: Muscarinic acetylcholine receptor M1 (Rattus norvegicus) (UniProt P08482); test: qHTS Assay for Antagonists of Acetylcholine Muscarinic M1 Receptor: Kinetic Measurement of Intracellular Calcium Response (AID 943);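 note: Fluo-4 calcium signal as peak divided by basal fluorescence over 4 min; nearly all actives have a fitted effect of over 75% in size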
How it was run: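 Antagonism is measured as inhibition of the carbachol-evoked calcium rise in CHO cells transfected with rat M1. Cells are dye-loaded, exposed to compound for 10 min, then stimulated with 100 nM carbachol (EC80).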

[14] = target: Muscarinic acetylcholine receptor M1 (Rattus norvegicus) (UniProt P08482); test: qHTS Assay for Antagonists of Acetylcholine Muscarinic M1 Receptor: Measurement of IP-One Response (AID 944); note: nearly all actives have a fitted effect of over 75% in size
How it was run: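 Antagonist mode with rat M1 receptor transfected into CHO cells. Compound is added first for 10 min, carbachol at its EC80 follows for 30 min, and lysis reagents then allow TR-FRET detection of accumulated IP1.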

[15] = target: Phospholipid hydroperoxide glutathione peroxidase GPX4 (Homo sapiens) (UniProt P36969); test: Primary qHTS Assay for Inhibitors of Recombinant Selenoprotein Glutathione Peroxidase 4 (GPX4) (AID 1845192); conditions: outcome: dose series up to 50 µM unless noted; note: nearly all actives have a fitted effect of over 65% in size
How it was run: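 qHTS, GR-coupled: GPX4 200 nM + cpd 30 min RT → GSH 1 mM, NADPH 0.5 mM, GR 100 nM → CHP 0.5 mM start; fluor 340/450 at t0 and t15 min; no-enzyme wells as control.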

[16] = qHTS Assay for Identification of Small Molecule Antagonists for NFkB Signaling Pathway (AID 895; active = well fitted inhibition curve with a large enough effect in the signal ratio, with a control signal flat, not every such curve was filed as active; the % refers to the signal ratio)
How it was run: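 NFkB-bla ME-180 cervical carcinoma cells with beta-lactamase reporter under NFkB response element; compounds added, then TNF alpha at 10 pM final (EC50), 5 h at 37 C. LiveBLAzer substrate 2 h, room temperature; emission 460/530 nm at 405 nm excitation.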

[17] = target: DNA repair nuclease/redox regulator APEX1 (Homo sapiens) (UniProt P27695); test: qHTS Validation Assay for Inhibitors of the Human Apurinic/apyrimidinic Endonuclease 1 (APE1) (AID 1705;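 note: TAMRA fluorescence gain over two minutes as APE1 cuts a quenched THF abasic duplex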)
How it was run: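 Fluorogenic double-stranded THF abasic-site substrate (5'-TAMRA/3'-BHQ-2), 50 nM final. Enzyme preincubated with compound 15 min at room temperature, then substrate added. Kinetic fluorescence (ex 525/em 598 nm) read three times at 60 s intervals; activity taken as third-minus-first read difference.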

[18] = Counterscreen for APE1 Inhibitors: Fluorescent Dye Displacement Validation Assay (AID 1707)
How it was run: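 Endpoint fluorescence read at 480 nm excitation / 540 nm emission; DNA-binding compounds lower signal by displacing 250 nM Thiazole Orange from 50 nM dsDNA containing a tetrahydrofuran abasic site, Tris-HCl pH7.5 buffer with NaCl and MgCl2.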

[19] = qHTS for differential inhibitors of proliferation of Plasmodium falciparum line W2 (AID 1883); conditions: Potency: Plasmodium falciparum W2 proliferation inhibition;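 note: potency is the fitted concentration of half-maximal effect; parasites grown with compound for 72 h before lysis and staining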
[20] = target: ATP-dependent DNA helicase Q1 (Homo sapiens) (UniProt P46063); test: qHTS Validation Assay for Inhibitors of RecQ-Like Dna Helicase 1 (RECQ1) (AID 2353)
How it was run: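 RECQ1T1 50 nM; forked duplex (20 bp + 30-nt ss tails) 200 nM, ATP 2 mM final; pH 8.0, 2 mM MgCl2, 2.5 ug/ml poly(dI-dC); 15 min compound preincubation; discontinuous kinetic read over 2 h at RT.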

Sequence of Cytochrome P450 3A4 (Homo sapiens) (P08684 whole entry, looked up): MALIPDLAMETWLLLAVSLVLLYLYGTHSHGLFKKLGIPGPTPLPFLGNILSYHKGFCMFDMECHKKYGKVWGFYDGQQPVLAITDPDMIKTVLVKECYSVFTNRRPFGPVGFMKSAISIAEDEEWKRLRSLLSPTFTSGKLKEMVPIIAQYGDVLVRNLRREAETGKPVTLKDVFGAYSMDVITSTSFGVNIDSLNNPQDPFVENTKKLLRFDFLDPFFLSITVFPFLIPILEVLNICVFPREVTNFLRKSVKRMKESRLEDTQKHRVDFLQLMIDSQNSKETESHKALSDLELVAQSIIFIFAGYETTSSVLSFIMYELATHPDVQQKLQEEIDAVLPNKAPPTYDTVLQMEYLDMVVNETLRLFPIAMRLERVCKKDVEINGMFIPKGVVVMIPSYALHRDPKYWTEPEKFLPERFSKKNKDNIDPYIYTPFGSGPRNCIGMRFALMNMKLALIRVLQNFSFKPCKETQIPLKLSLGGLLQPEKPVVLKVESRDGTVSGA
Sequence of Cytochrome P450 2D6 (Homo sapiens) (P10635 whole entry, looked up): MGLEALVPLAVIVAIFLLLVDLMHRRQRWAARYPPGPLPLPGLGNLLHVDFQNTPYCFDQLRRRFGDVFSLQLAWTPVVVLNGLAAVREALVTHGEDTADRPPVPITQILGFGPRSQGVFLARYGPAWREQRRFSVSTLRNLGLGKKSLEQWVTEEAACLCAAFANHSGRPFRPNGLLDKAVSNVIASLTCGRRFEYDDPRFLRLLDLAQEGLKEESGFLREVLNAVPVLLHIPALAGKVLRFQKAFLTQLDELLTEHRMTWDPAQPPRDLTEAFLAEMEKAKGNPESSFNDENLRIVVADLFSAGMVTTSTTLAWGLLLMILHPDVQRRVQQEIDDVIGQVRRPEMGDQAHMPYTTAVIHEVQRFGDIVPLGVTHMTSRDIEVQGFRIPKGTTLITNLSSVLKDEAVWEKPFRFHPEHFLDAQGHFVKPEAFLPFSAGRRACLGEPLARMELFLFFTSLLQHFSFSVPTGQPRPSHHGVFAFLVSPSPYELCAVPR
Sequence of Rap guanine nucleotide exchange factor 4 (Homo sapiens) (Q8WZA2 whole entry, looked up): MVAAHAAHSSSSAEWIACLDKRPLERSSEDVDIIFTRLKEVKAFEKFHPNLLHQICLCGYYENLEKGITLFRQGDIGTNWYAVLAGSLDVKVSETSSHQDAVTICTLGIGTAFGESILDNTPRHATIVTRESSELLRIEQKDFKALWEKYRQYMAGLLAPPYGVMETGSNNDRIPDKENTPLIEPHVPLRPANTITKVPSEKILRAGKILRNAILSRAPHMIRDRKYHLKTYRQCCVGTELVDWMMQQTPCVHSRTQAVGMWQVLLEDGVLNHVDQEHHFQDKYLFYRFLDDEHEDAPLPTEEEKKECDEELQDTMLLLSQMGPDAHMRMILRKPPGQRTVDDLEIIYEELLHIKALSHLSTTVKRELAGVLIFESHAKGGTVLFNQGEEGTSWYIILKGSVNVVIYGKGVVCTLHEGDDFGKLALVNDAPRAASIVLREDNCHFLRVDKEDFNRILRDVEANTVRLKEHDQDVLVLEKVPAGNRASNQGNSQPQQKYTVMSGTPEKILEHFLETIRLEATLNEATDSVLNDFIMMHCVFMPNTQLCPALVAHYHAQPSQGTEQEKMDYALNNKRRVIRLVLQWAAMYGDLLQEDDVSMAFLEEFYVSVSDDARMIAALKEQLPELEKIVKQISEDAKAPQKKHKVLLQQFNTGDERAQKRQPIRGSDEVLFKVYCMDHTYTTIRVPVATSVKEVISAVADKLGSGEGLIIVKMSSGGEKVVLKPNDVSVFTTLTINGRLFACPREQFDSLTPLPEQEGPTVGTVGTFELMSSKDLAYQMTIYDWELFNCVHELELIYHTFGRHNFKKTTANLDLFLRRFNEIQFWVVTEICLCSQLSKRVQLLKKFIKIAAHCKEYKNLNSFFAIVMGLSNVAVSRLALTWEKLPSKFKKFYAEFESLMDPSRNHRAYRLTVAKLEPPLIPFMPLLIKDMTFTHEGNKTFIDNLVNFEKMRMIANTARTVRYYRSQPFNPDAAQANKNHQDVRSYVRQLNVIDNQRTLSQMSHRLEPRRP
Sequence of Muscarinic acetylcholine receptor M1 (Rattus norvegicus) (P08482 whole entry, looked up): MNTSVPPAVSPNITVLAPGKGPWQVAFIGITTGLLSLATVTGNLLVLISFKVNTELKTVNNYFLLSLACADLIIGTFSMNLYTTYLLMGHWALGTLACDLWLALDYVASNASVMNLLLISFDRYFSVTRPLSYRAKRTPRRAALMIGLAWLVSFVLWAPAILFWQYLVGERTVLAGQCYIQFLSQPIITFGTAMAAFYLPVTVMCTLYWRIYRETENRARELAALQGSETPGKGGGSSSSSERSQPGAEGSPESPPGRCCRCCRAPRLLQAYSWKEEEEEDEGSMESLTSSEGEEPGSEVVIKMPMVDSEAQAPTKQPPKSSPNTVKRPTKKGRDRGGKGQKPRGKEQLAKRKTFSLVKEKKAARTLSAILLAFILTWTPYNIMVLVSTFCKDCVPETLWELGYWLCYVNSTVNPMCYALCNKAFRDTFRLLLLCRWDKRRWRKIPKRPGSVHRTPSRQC
Sequence of Rap guanine nucleotide exchange factor 3 (Homo sapiens) (O95398 whole entry, looked up): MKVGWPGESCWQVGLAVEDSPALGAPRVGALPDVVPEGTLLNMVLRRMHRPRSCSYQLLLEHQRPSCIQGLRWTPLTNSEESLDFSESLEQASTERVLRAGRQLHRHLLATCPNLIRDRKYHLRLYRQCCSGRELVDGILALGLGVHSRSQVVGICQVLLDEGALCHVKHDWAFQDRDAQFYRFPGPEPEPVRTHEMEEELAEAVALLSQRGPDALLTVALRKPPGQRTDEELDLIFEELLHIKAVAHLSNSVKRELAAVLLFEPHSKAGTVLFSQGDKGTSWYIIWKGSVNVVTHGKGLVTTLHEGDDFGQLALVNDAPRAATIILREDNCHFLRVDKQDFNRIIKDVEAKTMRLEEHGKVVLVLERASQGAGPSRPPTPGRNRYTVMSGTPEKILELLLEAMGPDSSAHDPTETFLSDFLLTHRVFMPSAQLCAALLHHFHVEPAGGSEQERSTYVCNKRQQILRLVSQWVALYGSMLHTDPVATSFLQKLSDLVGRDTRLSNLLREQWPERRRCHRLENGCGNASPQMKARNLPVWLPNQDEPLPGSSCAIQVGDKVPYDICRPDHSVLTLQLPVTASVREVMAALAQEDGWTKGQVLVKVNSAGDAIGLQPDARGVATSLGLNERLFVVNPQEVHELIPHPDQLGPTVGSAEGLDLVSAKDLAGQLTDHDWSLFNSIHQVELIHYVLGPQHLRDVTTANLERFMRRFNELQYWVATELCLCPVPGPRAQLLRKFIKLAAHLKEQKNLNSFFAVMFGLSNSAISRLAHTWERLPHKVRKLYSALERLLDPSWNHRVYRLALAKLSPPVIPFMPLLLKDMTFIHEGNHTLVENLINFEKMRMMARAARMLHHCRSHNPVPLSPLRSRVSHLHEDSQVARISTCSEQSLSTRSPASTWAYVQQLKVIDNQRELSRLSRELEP
Sequence of Glutathione peroxidase 1 (Homo sapiens) (P07203 whole entry, looked up): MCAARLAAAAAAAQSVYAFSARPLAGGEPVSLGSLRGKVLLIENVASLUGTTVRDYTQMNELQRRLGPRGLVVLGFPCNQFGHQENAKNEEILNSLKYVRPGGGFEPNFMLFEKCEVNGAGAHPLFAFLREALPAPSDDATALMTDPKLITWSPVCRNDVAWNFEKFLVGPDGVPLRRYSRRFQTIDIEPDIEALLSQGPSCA
Sequence of Phospholipid hydroperoxide glutathione peroxidase GPX4 (Homo sapiens) (P36969 whole entry, looked up): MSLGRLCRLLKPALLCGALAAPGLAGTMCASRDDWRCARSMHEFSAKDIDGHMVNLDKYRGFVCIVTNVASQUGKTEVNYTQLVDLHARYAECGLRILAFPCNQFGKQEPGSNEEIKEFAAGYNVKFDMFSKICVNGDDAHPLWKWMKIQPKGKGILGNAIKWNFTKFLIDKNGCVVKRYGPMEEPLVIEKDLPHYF
Sequence of ATP-dependent DNA helicase Q1 (Homo sapiens) (P46063 whole entry, looked up): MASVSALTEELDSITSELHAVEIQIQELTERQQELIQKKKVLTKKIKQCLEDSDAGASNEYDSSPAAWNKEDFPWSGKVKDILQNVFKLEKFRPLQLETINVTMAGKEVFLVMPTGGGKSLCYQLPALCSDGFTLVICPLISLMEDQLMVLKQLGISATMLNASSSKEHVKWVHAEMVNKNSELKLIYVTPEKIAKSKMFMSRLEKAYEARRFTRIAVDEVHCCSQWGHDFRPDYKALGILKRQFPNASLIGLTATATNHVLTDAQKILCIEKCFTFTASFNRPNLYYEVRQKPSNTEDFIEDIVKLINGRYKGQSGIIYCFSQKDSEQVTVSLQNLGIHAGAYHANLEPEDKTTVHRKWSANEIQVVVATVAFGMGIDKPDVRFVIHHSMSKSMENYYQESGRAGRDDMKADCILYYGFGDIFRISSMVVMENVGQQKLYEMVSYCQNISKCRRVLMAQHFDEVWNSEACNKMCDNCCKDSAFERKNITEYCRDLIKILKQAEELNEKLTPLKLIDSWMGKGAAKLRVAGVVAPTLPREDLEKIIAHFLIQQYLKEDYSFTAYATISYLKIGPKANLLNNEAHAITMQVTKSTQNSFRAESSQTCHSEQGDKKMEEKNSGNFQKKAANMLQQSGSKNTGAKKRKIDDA
Sequence of DNA repair nuclease/redox regulator APEX1 (Homo sapiens) (P27695 whole entry, looked up): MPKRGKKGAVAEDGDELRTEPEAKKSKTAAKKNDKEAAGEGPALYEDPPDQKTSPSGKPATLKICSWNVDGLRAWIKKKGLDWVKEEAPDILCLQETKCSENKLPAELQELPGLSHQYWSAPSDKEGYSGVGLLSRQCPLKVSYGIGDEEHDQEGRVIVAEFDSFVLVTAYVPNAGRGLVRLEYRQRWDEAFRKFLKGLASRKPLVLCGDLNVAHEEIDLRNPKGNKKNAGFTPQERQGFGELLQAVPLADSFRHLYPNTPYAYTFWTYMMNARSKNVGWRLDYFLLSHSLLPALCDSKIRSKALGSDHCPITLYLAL

SMILES: CC(C)=CCC/C(C)=C/CC/C(C)=C/CC/C(C)=C/CO
- Potency [1]: inactive
- outcome [2]: inactive
- outcome [3]: inactive

SMILES: CCN(CC)CC1CCN(c2ncc3ncnc(Nc4ccc(F)c(Cl)c4)c3n2)CC1
- Potency [4]: inactive

SMILES: CCCN=C(N)NCCC[C@H](N)C(=O)O
- Potency [5]: 7.94 µM (active)

SMILES: CCCCCCCCCCCCCCCC(=O)N[C@H](CN1CCOCC1)[C@H](O)c1ccccc1
- Potency [4]: inactive

SMILES: OCCOCCN1CCN(Cc2cccc(Oc3ccccc3)c2)CC1
- outcome [6]: inactive

SMILES: COC(=O)C1=C(C)NC(C)=C([N+](=O)[O-])[C@@H]1c1ccccc1C(F)(F)F
- Potency [5]: 6.31 µM (active)
- outcome [7]: inactive
- outcome [8]: inactive
- Potency [9]: 35 µM (active)

SMILES: COc1cc(CNC(=O)CCCC/C=C\C(C)C)ccc1O
- activity change, negative = inhibition ([10]; at 17.2 µM (top of the series)): 7.68%
- Potency [1]: 3.98 µM (active)
- Potency [11]: inactive
- outcome [7]: inactive
- outcome [8]: inactive
- outcome [6]: inactive

SMILES: COC(=O)C1=C(C)NC(C)=C([N+](=O)[O-])[C@H]1c1ccccc1C(F)(F)F
- activity change, negative = inhibition ([10]; at 38 µM (top of the series)): -27.8%
- Potency [1]: 12.6 µM (active)
- Potency [5]: inactive
- Potency [12]: inactive
- Potency [13]: inactive
- Potency [14]: inactive
- outcome [7]: inactive
- outcome [8]: inactive
- Potency [9]: 39.3 µM (active)

SMILES: C=CCN1CCc2cc(O)c(O)cc2[C@H](c2ccccc2)C1
- activity change, negative = inhibition ([10]; at 38 µM (top of the series)): -3.34%
- Potency [14]: inactive

SMILES: CC[C@H](C)C(=O)O[C@H]1CCC=C2C=C[C@H](C)[C@H](CC[C@@H]3C[C@H](O)CC(=O)O3)[C@H]21
- Potency [12]: inactive
- Potency [11]: inactive
- outcome [7]: inactive
- outcome [8]: inactive

SMILES: N[C@H](Cc1ccccc1)C(=O)O
- Potency [4]: inactive
- Potency [15]: inactive

SMILES: C[C@H]1C=C2C=C[C@H](C)[C@H](CC[C@@H]3C[C@@H](O)CC(=O)O3)[C@H]2[C@@H](OC(=O)[C@@H](C)CCO)C1
- outcome [7]: inactive
- outcome [8]: inactive

SMILES: CC(C)[C@H](CO)Nc1nc(Nc2cc(N)cc(Cl)c2)c2ncn(C(C)C)c2n1
- outcome [7]: inactive
- outcome [8]: inactive

SMILES: O=C1CC[C@H](N2C(=O)c3ccccc3C2=O)C(=O)N1
- activity change, negative = inhibition ([10]; at 17.2 µM (top of the series)): 0.427%
- activity change, negative = inhibition ([10]; at 38 µM (top of the series)): -0.244%
- Potency [1]: inactive
- Potency [5]: inactive
- Potency [16]: inactive
- outcome [2]: inactive
- Potency [12]: inactive
- outcome [3]: inactive

SMILES: N#CC(=C(/N)Sc1ccccc1N)/C(C#N)=C(/N)Sc1ccccc1N
- Potency [1]: 316 nM (active) and 3.16 µM (active)
- Potency [13]: inactive

SMILES: Fc1ccc(-c2nc3n(c2-c2ccncc2)CCS3)cc1
- Potency [1]: 15.8 µM (active)
- Potency [4]: inactive

SMILES: NC(C(=O)O)c1cc(O)c(Cl)c(O)c1 (centres undefined)
- Potency [11]: inactive
- outcome [7]: inactive
- outcome [8]: inactive
- Potency [9]: inactive

SMILES: COc1ccc2c(c1)c(CC(=O)N1CCOCC1)c(C)n2C(=O)c1ccc(Cl)cc1
- activity change, negative = inhibition ([10]; at 38 µM (top of the series)): -8.4%
- Potency [1]: 5.01 µM (active)
- Potency [12]: inactive
- Potency [14]: inactive
- Potency [17]: inactive
- Potency [18]: inactive
- Potency [19]: 12.6 µM (active)
- Potency [20]: inactive

SMILES: COc1cc([C@@H]2c3cc4c(cc3C(O[C@@H]3O[C@@H]5CO[C@@H](c6cccs6)OC5[C@H](O)[C@H]3O)C3COC(=O)[C@@H]32)OCO4)cc(OC)c1O (some centres undefined)
- Potency [4]: inactive
- Potency [15]: inactive

SMILES: C[C@@H]1CCN=C(N)S1
- activity change, negative = inhibition ([10]; at 38 µM (top of the series)): 12.9%
- Potency [16]: inactive
- Potency [12]: inactive
- Potency [14]: inactive

SMILES: CC[C@H](C)N(C)C(=O)c1cc2ccccc2c(-c2ccccc2Cl)n1
- activity change, negative = inhibition ([10]; at 38 µM (top of the series)): -18%
- Potency [5]: inactive
- Potency [12]: inactive
- Potency [11]: inactive
- outcome [7]: inactive
- outcome [8]: inactive

SMILES: Cc1ccc(NC2=CC(=O)c3sc(C)nc3C2=O)cc1
- Potency [4]: inactive

SMILES: NCCNS(=O)(=O)c1cccc2cnccc12
- Potency [13]: inactive
- Potency [14]: inactive
- Potency [17]: inactive
- Potency [18]: inactive
- Potency [19]: 11.2 µM (active)
- Potency [20]: inactive

SMILES: C[C@@]12C(=O)OC(=O)[C@@]1(C)[C@@H]1CC[C@@H]2O1
- Potency [11]: inactive
- outcome [7]: inactive
- outcome [8]: inactive
- Potency [9]: inactive

SMILES: O=C1CCc2c(ccc3ccccc23)O1
- outcome [6]: inactive

SMILES: CCn1ccnc1C[C@@H]1COc2ccccc2O1
- Potency [1]: inactive
- Potency [5]: 1.58 µM (active)
- Potency [12]: inactive
- Potency [14]: inactive
- Potency [11]: inactive
- outcome [7]: inactive
- outcome [8]: inactive
- Potency [9]: 17.5 µM (active)
